Records with an inconclusive call do not appear. Calls of active or inactive are those of the source. Unless noted, the rule behind the calls is not given here.

Here are results for 7 compounds from PubChem BioAssay.

The nature of assay [1]: hit retest on RPL19A-GFP reporter strain – cell-based, S. cerevisiae, flow cytometry, cherry picks, mother/daughter gates, confirmation (AID 2270;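 active = GFP response below 50% of the DMSO control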). The note with it: 3 h, at 10 µM, stronger effect = lower value, 100 = same GFP as DMSO wells.
Assay [2] in a line: yeast TOR pathway reporter LAP4-GFP change – cell-based, cherry picks, flow cytometry, mother/daughter gates, confirmation (AID 2271;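 active = GFP response above 150% of the DMSO control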;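 note: ratio of sample to DMSO plate mean so 100% equals DMSO level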). The note with it: S. cerevisiae LAP4-GFP strain, 3 h, at 10 µM, stronger effect = higher value.
A short description of assay [3]: TOR pathway CIT2 reporter hit retest – S. cerevisiae, GFP fusion, cherry picks, mother/daughter gates, confirmation (AID 2274;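 active = GFP response above 150% of the DMSO level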). The settings on record: S. cerevisiae CIT2-GFP strain, flow cytometry, 3 h, at 10 µM, stronger effect = higher value. For orientation: In flow cytometry, cells or beads pass a laser one at a time.
The nature of assay [4]: rapamycin-like changes in RPL19A-GFP expression – cell-based, S. cerevisiae, multiplex flow cytometry, primary screen (AID 1862; in the data active = percent of DMSO control GFP below about 86%;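 note: lower values mimic rapamycin by blocking the RPL19A rise seen in DMSO cells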). The settings on record: S. cerevisiae RPL19A-GFP strain, flow cytometry fluorescence, 3 h; at 10 µM; stronger effect = lower value.
A short description of assay [5]: TOR pathway GLN3 branch reporter MEP2-GFP changes – S. cerevisiae, multiplex flow cytometry, primary screen (AID 1867;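 active = GFP response, as percent of the DMSO control, above the screen-wide mean plus 3 SD, about 139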;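 note: median GFP channel fluorescence of barcode-gated MEP2-GFP cells measured by flow cytometry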). The note with it: S. cerevisiae MEP2-GFP strain, 3 h, at 10 µM, stronger effect = higher value.
A short description of assay [6]: TOR pathway RTG branch CIT2 reporter changes – S. cerevisiae, GFP fusion, multiplex flow cytometry, primary screen (AID 1870;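 active = percent response above a set limit, the screen-wide mean plus 3 SD, cut at about 130% in these data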;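 note: barcoded CIT2-GFP strain pooled with four other GFP strains with rapamycin as positive control; median GFP fluorescence per well over plate mean of DMSO wells so 100% = DMSO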). The note with it: S. cerevisiae CIT2-GFP expression, 3 h, at 10 µM, stronger effect = higher value.
Assay [7] is described as follows: TOR pathway LAP4-GFP level changes – S. cerevisiae, multiplex flow cytometry, primary screen (AID 1873;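 active = GFP signal, as percent of the solvent control, above the screen mean plus 3 SD, about 149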). The note with it: S. cerevisiae LAP4-GFP expression, 3 h, at 10 µM, stronger effect = higher value.
Assay [8] can be described thus: reduced mouse 2C T cell binding to pMHC/ICAM-1 vesicles – MLPCN validation set, flow cytometry, LFA-1/ICAM-1 modulator project, pilot screen (AID 2523;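 active = response below a set limit, under 55% cells CD8-positive and vesicle-bound, and CD8 cells' 90th-percentile brightness under 279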;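 for vesicle binding response: mean PE anti-B7-1 fluorescence of CD8+ cells relative to row control; 100% = QL9-loaded vesicles with DMSO vehicle in the same plate row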). The note with it: 2C mouse CD8+ T cells, at 7 µM, stronger effect = lower value; double positive events: measured here: CD8+/vesicle+ event percentage.
In assay [9] the target is Integrin beta-1 (Homo sapiens) + Integrin alpha-4 (Homo sapiens) (UniProt P13612+P05556). Nature of the assay: alpha4beta1 integrin LIBS antibody binding reduction – U937 cells, HUTS-21 mAb, flow cytometry, validation set, VLA-4 allosteric modulator project, pilot screen (AID 2674;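 active = inhibition above 50%, about 3 SD of the validation set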;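 note: antibody binding induced by the VLA-4 ligand LDV present at three times its Kd; 0% = LDV ligand with antibody and no compound and 100% = antibody without LDV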). The settings on record: HUTS-21 LIBS mAb binding, at 6.7 µM, stronger effect = higher value.
Assay [10] can be described thus: calorie-restriction mimetic ROS inhibitors, yeast – validation compound set, pilot screen (AID 2706;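 active = superoxide response below 65% of plate, a cut near 3 SD across the whole screen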;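 note: yeast exposed to compound for one week at 30 degrees C before staining; 100% = mean of all compound wells on the same plate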). The settings on record: S. cerevisiae aging, superoxide DHE fluorescence; at 10 µM; stronger effect = lower value.
For assay [11], the target named is Beta-adrenergic receptor kinase 1 (Homo sapiens) (UniProt P25098). Nature of the assay: GRK2 binders displacing RNA aptamer, biochemical, validation, human GRK2, bead flow cytometry (AID 488806;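 active = aptamer binding inhibition above 30%, about 3 SD of noise from non-fluorescent compounds; inactive = inhibition at or below 30%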). The note with it: bead-bound GRK2, FAM-aptamer displacement, at 10 µM, stronger effect = higher value.
Assay [12] concerns the target AP-2 complex subunit beta (Homo sapiens) (UniProt P63010). Nature of the assay: beta-arrestin/AP2 interaction blockers – biochemical, validation set, GST-AP2 beads, flow cytometry, pilot screen (AID 504541;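 active = inhibition above 54%, about 3 SD of non-fluorescent compounds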;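 note: AP2 carries R879A mutation and is captured from E. coli lysate; bead-bound FITC arrestin peptide fluorescence measuring arrestin peptide binding to AP2; 0% = DMSO wells and 100% = excess unlabeled arrestin peptide control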). The settings on record: FITC arrestin peptide, at 10 µM, stronger effect = higher value.
The nature of assay [13]: cytosolic pH regulators acting via V-ATPase – S. cerevisiae, pHLuorin, HTS validation (AID 504600; in the data active = response above about 15%;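 note: plate controls were DMSO for no effect and reference compound for full effect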). The note with it: V-ATPase proton transport, at 10 µM, stronger effect = higher value.
Assay [14] concerns anti-desmoglein-3 scFv antibody binding to human DSG3. Nature of the assay: blockers of pathogenic pemphigus antibody–desmoglein-3 binding – biochemical, validation compound set, bead-based, flow cytometry, pilot screen (AID 588368;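 active = binding below the plate cutoff, the plate median minus 3 SD, with a reading above zero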;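 note: signal is the median channel fluorescence of bead-bound GFP antibody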). The note with it: Protein G beads, DSG3-Fc, scFv-GFP binding, at 10 µM, stronger effect = lower value.
In assay [15] the test system is Botulinum neurotoxin type F light chain protease (Clostridium botulinum). Nature of the assay: Clostridium botulinum type F light chain protease inhibitors, microsphere substrate cleavage, validation (AID 588459). The settings on record: multiplex microsphere protease substrate cleavage assay, flow cytometry; at 10 µM; stronger effect = higher value.
Assay [16] concerns the target Botulinum neurotoxin type A (Clostridium botulinum) (UniProt P0DPI0). Nature of the assay: BoNT/A light chain protease inhibitors, biochemical, multiplex microsphere flow cytometry, validation set (AID 588460). The note with it: at 10 µM, stronger effect = higher value.
The target in assay [17] is Lethal factor (Bacillus anthracis) (UniProt P15917). Nature of the assay: Bacillus anthracis lethal factor inhibition, microsphere flow cytometry protease assay, validation at 10 µM (AID 588461). The note with it: multiplex microsphere protease cleavage assay, stronger effect = higher value.
A short description of assay [18]: Nile Red efflux blockade in pump-expressing yeast – validation compound set, multiplex, phenotypic, pilot screen (AID 588506;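 active = efflux inhibition above 0.42, the validation set average plus 4 SD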;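 note: Nile Red retained in cells so higher fluorescence means more efflux inhibition; 0 = negative control wells and 1 = enniatin B 25 µM full block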). The note with it: S. cerevisiae pump-expressing triplex, Nile Red efflux flow cytometry; at 10 µM; stronger effect = higher value.
In assay [19] the target is ATP-binding cassette sub-family B member 6 (Homo sapiens) (UniProt Q9NP58). Nature of the assay: blockers of ABCB6-driven porphyrin uptake – K562-ABCB6 cells, flow cytometry, validation set, pilot screen (AID 588550;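 active = inhibition above the screen-wide mean plus 3 SD, about 51%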;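 note: 0% = DMSO wells and 100% = benzethonium chloride 70 µM positive control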). The note with it: K562-ABCB6 porphyrin accumulation, 1 h, at 10 µM, stronger effect = higher value.
The nature of assay [20]: AML differentiation inducers, ER-HoxA9 marrow cells – cell-based, GFP/MAC1 double positive, flow cytometry, validation set, primary screen (AID 588685;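 active = differentiation response of at least 50%, scaled between solvent and reference control, from cells with both markers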;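 note: compound exposure lasts four days before antibody staining and flow analysis; 0% = DMSO wells and 100% = 5 µM fulvestrant positive control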). The settings on record: stronger effect = higher value.
The mark [21] stands for this setting: measured here: daughter cell gate.
Setting [22] is: measured here: mother cell gate.
Setting [23] is: measured here: daughter cell gate response.
The mark [24] stands for this setting: measured here: mother cell gate response.

Chain of ATP-binding cassette sub-family B member 6 (Homo sapiens) (Q9NP58 whole entry, looked up): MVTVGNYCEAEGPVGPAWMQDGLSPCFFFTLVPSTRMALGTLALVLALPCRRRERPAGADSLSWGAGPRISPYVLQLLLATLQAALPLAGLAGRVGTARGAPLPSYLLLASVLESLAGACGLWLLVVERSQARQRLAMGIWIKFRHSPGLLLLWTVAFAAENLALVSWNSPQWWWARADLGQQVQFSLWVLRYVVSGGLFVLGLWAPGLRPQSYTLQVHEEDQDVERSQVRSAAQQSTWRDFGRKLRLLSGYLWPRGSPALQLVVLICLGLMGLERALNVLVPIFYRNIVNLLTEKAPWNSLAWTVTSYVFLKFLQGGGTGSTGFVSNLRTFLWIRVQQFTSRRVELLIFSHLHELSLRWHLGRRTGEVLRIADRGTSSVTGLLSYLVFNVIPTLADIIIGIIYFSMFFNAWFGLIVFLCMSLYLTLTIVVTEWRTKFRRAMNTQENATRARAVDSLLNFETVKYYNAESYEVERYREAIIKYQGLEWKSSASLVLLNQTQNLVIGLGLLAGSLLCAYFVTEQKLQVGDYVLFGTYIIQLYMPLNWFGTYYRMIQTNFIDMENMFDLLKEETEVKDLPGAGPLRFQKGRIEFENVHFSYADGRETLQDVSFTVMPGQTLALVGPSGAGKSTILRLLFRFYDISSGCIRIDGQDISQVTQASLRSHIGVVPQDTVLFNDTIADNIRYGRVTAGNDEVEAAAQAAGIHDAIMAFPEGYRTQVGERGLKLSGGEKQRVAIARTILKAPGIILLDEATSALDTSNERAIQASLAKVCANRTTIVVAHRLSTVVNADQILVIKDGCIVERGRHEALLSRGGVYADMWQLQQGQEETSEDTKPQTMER
Chain of Integrin beta-1 (Homo sapiens) + Integrin alpha-4 (Homo sapiens) (P05556 whole entry, looked up): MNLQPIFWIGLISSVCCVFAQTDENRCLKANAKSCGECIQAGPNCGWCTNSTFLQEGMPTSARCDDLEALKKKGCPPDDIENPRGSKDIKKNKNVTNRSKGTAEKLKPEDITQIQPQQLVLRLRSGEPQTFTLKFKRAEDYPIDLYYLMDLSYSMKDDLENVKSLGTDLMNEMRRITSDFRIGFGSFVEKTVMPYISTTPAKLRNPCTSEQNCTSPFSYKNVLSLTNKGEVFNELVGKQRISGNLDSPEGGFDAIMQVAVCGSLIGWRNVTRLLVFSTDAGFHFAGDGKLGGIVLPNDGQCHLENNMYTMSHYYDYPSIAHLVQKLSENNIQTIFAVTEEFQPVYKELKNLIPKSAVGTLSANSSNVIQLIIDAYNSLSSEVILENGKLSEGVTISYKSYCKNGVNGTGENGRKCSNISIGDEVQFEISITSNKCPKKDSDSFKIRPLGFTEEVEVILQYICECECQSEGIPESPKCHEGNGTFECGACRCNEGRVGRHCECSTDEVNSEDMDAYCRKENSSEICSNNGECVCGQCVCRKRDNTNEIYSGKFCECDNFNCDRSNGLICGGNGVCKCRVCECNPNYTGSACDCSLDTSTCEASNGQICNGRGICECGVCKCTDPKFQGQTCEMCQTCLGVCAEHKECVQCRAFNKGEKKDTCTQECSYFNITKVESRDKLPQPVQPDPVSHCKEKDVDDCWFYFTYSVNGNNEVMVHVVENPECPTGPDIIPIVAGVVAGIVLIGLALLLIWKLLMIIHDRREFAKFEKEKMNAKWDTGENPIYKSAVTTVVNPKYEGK
Chain of Integrin beta-1 (Homo sapiens) + Integrin alpha-4 (Homo sapiens) (P13612 whole entry, looked up): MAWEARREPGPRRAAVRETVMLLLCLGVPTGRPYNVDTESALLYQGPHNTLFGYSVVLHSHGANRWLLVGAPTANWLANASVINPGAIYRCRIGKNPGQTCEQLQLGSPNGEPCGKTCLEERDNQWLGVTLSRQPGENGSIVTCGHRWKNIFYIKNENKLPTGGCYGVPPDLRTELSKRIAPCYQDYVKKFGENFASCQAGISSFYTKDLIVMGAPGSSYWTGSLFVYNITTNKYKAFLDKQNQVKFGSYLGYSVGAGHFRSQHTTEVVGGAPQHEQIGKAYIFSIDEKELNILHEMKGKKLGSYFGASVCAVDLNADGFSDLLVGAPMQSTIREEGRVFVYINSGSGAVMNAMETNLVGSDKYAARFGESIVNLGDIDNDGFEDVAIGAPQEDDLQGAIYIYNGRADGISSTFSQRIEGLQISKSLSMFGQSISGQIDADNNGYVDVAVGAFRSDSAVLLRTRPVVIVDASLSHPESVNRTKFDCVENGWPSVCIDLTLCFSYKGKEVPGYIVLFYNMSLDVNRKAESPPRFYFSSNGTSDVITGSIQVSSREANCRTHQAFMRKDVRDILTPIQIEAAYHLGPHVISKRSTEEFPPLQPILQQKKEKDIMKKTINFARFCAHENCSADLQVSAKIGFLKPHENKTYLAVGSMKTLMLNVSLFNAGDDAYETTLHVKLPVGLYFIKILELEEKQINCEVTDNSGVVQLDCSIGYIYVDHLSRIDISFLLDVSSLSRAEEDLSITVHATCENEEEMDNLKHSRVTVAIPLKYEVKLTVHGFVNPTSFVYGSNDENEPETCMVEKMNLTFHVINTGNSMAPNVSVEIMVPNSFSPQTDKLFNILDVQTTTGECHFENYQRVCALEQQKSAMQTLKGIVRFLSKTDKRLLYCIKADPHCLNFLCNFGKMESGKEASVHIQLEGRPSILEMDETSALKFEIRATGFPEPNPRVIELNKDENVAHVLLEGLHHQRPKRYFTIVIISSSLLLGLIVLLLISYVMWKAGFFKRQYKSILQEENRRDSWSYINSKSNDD
Chain of Beta-adrenergic receptor kinase 1 (Homo sapiens) (P25098 whole entry, looked up): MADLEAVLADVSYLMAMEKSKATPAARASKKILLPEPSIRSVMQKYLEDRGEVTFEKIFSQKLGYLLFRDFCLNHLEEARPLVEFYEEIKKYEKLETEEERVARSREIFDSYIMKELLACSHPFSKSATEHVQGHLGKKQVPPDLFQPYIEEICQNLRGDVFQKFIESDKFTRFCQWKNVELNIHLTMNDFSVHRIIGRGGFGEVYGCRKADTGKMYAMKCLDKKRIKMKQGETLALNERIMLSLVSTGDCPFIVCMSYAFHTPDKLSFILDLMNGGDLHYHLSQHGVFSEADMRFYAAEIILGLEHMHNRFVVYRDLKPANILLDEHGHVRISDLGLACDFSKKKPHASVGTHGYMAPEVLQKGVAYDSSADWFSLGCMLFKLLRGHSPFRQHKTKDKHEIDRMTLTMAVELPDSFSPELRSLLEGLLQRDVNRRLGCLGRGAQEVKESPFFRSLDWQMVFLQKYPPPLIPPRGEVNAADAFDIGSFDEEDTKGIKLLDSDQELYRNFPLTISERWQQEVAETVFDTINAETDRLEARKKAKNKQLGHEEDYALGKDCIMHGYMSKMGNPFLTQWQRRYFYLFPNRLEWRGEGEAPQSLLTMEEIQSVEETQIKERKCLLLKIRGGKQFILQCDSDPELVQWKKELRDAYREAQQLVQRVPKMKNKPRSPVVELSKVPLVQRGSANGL
Chain of Botulinum neurotoxin type A (Clostridium botulinum) (P0DPI0 whole entry, looked up): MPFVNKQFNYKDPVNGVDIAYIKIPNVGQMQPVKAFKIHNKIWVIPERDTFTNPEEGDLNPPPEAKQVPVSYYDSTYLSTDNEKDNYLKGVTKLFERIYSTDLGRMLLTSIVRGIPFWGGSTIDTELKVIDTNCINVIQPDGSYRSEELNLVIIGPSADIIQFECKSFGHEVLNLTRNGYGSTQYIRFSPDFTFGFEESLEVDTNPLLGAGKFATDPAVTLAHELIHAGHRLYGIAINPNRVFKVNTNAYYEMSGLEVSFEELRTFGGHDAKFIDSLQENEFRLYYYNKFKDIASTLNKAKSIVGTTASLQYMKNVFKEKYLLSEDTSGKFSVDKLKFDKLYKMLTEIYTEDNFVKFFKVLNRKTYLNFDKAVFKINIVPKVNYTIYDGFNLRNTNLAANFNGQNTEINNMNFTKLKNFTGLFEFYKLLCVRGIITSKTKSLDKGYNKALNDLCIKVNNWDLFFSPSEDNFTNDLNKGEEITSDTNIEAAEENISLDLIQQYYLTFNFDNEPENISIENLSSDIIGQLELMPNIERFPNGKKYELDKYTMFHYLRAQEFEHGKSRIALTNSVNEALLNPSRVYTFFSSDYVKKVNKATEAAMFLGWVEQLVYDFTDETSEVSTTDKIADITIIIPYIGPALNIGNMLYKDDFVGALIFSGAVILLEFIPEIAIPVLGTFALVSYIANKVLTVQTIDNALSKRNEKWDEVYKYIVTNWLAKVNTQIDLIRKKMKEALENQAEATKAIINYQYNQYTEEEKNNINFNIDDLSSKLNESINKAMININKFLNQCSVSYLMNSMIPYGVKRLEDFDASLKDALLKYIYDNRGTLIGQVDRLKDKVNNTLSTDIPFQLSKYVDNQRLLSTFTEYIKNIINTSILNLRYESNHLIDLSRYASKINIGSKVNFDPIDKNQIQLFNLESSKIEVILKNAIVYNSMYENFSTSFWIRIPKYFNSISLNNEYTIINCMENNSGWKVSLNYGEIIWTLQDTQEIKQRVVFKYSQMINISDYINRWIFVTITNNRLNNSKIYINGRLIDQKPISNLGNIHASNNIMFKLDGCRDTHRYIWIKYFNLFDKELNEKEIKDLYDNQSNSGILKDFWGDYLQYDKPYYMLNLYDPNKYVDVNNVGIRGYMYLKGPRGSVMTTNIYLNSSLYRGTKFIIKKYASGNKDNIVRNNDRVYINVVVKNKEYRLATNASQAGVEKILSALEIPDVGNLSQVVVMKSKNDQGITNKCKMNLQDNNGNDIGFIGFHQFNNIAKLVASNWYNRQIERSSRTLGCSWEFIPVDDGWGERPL

Turning to `O=[N+]([O-])c1ccc(N2CCNCC2)cc1Sc1ccccn1`, the GFP response vs DMSO in [1] was 98.4% (inactive); in assay [1] (setting [21]), 98.4%; in assay [1] (setting [22]) it was 99.4%. Also, the GFP response relative to DMSO in [2] is 91.4% (inactive); in assay [2] (setting [23]), 92.5%; in assay [2] (setting [24]) it was 91.1%. Further, the GFP response, % of DMSO was 96.5% (inactive) in assay [3], 96.5% in [3] (setting [21]) and 95.5% in assay [3] (setting [22]).

On to `O=c1[nH]c(=S)n(-c2ccccc2)c(O)c1/C=N/N1CCOCC1`, for which the GFP response vs DMSO in [1] was 102% (inactive); in [1] (setting [21]), 103%; in assay [1] (setting [22]), 102%. Besides, the GFP response relative to DMSO in [2] is 95.7% (inactive); in assay [2] (setting [23]) it was 97.5%; in [2] (setting [24]) it was 96.2%. Moreover, the GFP response, % of DMSO in [3] was 100% (inactive); in assay [3] (setting [21]), 103%; in assay [3] (setting [22]), 99.3%.

As for `Fc1ccc(C(OCCN2CCCC2)c2ccc(Br)cc2)cc1` (stereo unspecified), the percent of DMSO control GFP in [4] is 98.8% (inactive). The GFP response vs DMSO in [5] is 98.5% (inactive); in assay [7] it was 109% (inactive). The percent response of DMSO control in assay [6] is 93.9% (inactive). In [8], this compound registered a double positive events of 69.4%. In assay [8], the vesicle binding response was 310% (inactive). In addition, the inhibition (commonly the drop in the measured response relative to a control, in per cent) is -4.52% (inactive) in assay [9]; -3.21% (inactive) in assay [12]; 5.6% (inactive) in assay [15]; -0.6% (inactive) in [16]; 3% (inactive) in assay [17]; 7% (inactive) in [19]. Also, in assay [10], the superoxide response (% of plate) is 94.6% (inactive). In addition, the aptamer binding inhibition in assay [11] is -9% (inactive). In addition, the response in [13] is 0.75% (inactive). For the same compound, the binding (% of control) in assay [14] is 103% (inactive). Besides, the efflux inhibition (fraction of control) in assay [18] was 0.84 (active). In assay [20], the differentiation response is 16.8% (inactive).

In the case of `CN1CCN(c2ccc([N+](=O)[O-])c(Sc3ccccn3)c2)CC1`, the GFP response vs DMSO in assay [1] was 98.4% (inactive); in [1] (setting [21]), 98.9%; in assay [1] (setting [22]), 99.5%. Also, the GFP response relative to DMSO in assay [2] is 95.4% (inactive); in [2] (setting [23]), 96%; in [2] (setting [24]), 95.1%. Moreover, the GFP response, % of DMSO in assay [3] was 103% (inactive); in [3] (setting [21]), 103%; in [3] (setting [22]) it was 102%.

Regarding `CC(C)[C@@]1(NC(=O)[C@@H]2C[C@@H]3c4cccc5[nH]cc(c45)C[C@H]3N(C)C2)O[C@@]2(O)[C@@H]3CCCN3C(=O)[C@H](Cc3ccccc3)N2C1=O`, the percent of DMSO control GFP in assay [4] is 88.4% (inactive). In addition, the GFP response vs DMSO in assay [5] was 132% (inactive); in assay [7], 84.2% (inactive). Besides, the percent response of DMSO control in assay [6] was 112% (inactive). Besides, the double positive events in assay [8] turned out to be 74.1%. Besides, in assay [8], the vesicle binding response is 240% (inactive). The inhibition is -14.9% (inactive) in [9]; 0.81% (inactive) in assay [12]; -9.2% (inactive) in assay [15]; -1.6% (inactive) in assay [16]; -32% (inactive) in [17]; 9% (inactive) in assay [19]. The superoxide response (% of plate) in assay [10] was 98.1% (inactive). Further, the aptamer binding inhibition in assay [11] was -3% (inactive). Moreover, the response in assay [13] was 1.06% (inactive). Further, the binding (% of control) in assay [14] is 114% (inactive). The efflux inhibition (fraction of control) in [18] was 0.37 (inactive). In [20], the differentiation response is 4.09% (inactive).

In the case of `CCCCn1c(=O)c(C(=O)Nc2ccsc2C(=O)OC)c(O)c2ccccc21`, the GFP response vs DMSO in assay [1] is 101% (inactive); in [1] (setting [21]), 94.9%; in [1] (setting [22]), 100%. The GFP response relative to DMSO is 94.4% (inactive) in assay [2], 95.9% in assay [2] (setting [23]) and 94.1% in assay [2] (setting [24]). The GFP response, % of DMSO in [3] was 95.9% (inactive); in assay [3] (setting [21]), 93.8%; in assay [3] (setting [22]), 95.6%.

Regarding `O=C1NC(=O)N(c2ccccc2)C(=O)/C1=C/c1ccc(Sc2ccccc2)o1`, the GFP response vs DMSO is 99.7% (inactive) in [1], 98.5% in assay [1] (setting [21]) and 95.2% in assay [1] (setting [22]). Further, the GFP response relative to DMSO in assay [2] was 177% (active); in [2] (setting [23]) it was 135%; in [2] (setting [24]) it was 170%. The results for the GFP response, % of DMSO in [3], in assay [3] (setting [21]) and in assay [3] (setting [22]) were 89.2% (inactive), 98.3% and 79.3%, respectively.
